Tb PYK inh – qHTS of Trypanosoma Brucei Inhibitors | pyruvate kinase (Trypanosoma brucei), Q57TT1 | TbPYK enzyme, Kinase-Glo Plus ATP luminescence, 45 min | Potency, µM (doses to about 76.8 µM), for inactives: top-dose activity, negative = inhibition, actives largely listed as inhibitors | 410,000 tested, 0.12% active | AID 624173, 2012; also: nearly all actives have a fitted effect of over 50% in size
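TbPYK + substrate in 50 mM TEA pH 7.2, 100 mM KCl, 10 mM MgCl2, 0.05% BSA, 0.01% Tween-20; cpd pinned; ADP 130 uM final; 45 min RT; Kinase-Glo Plus 10 min; luminescence endpoint.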
RE007 growth inh – qHTS Assay for Inhibitors of the HIV-1 protein Vpr | S. pombe RE007 Vpr strain, BacTiter-Glo ATP luminescence, 24 h | Potency, µM (series often up to 92.2 µM), inactives show at the highest dose activity change, negative = less growth, hits mostly inhibitors | 360,000 tested, 0.21% active; active = well fitted falling curve with a large enough effect; inconclusive = small, poorly fitted or top-dose-only effect; inactive = no such curve, though single readings can be large or run the other way; also: nearly all actives have a fitted effect of over 50% in size
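Fission yeast strain RE007, carrying one chromosomally integrated HIV-1 vpr copy, was seeded at OD 0.01 in PMG+AL medium with 23 nL pinned compound. After 24 h at 30 °C and 99% humidity, viability was read by BacTiter-Glo luminescence.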
Sm TGR block – qHTS Assay for the Inhibitors of Schistosoma Mansoni Peroxiredoxins; Schistosoma mansoni thioredoxin glutathione reductase (TGR), Q962Y6; purified TGR, DTNB reduction, TNB absorbance 405 nm; Potency, µM (titrated, usually from 114 µM), for the others: at the top dose activity change, negative = inhibition, hits mostly inhibitors; 360,000 tested, 3% active; also: nearly all actives have a fitted effect of over 60% in size
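First, TGR (20 nM dispensed) and NADPH were mixed with compound. Second, a 15 min room-temperature incubation followed. Third, further NADPH and then DTNB were added to start the reaction. Finally, TNB absorbance was monitored kinetically.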
FMDV inh – High Throughput Screening for Foot and Mouth Disease Virus Antivirals | FMDV antiviral cell-based qHTS | Potency, µM (highest dose often 57.9 µM), inactives show at the top dose activity change, negative = inhibition, most hits filed as inhibitors | 410,000 tested, 1.2% active | AID 1159524, 2015; calls by dose curve; tested in HEK293T cells; also: read-out not given here; nearly all actives have a fitted effect of over 45% in size
Active calls of the source: *; u = inconclusive; x = no result shown; [ ] = remark or other dose. Hits are enriched below; roughly 3.7% of the tested compounds scored in any of these assays. Unless noted, calls follow the shape of the dose curve; as a rule, active = well fitted curve in the direction sought with a large enough effect; inconclusive = small, poorly fitted or top-dose-only effect, or another doubt; inactive = no such curve, though single readings can be large; an effect the other way counts as inactive or inconclusive. % is scaled to controls: 0 for no effect and ±100 for the full control effect; potency is read from the fitted curve at half-maximal effect.

SMILES	Tb PYK inh	RE007 growth inh	Sm TGR block	FMDV inh
COC(=O)c1ccc(C(=O)NCC2Cc3cc(F)cc(-c4cncnc4)c3O2)cc1 (centres undefined)	x	x	x	1%
Oc1ccc(-c2n[nH]c(=S)n2-c2ccc3c(c2)OCCO3)cc1	4.5µM*	18%	-7%	28%
O=c1oc2c(O)cccc2cc1-c1nc2ccccc2[nH]1	2%	-11%	11%	0%
FC(F)(F)c1cccc(NC(=S)N(CCCN2CCCC2)Cc2cccn2Cc2ccc(Cl)cc2)c1	-1%	-5%	15%	28µM*
CCc1ccc(NC(=O)c2cnc(N3CCN(c4ccccn4)CC3)c3ccccc23)cc1	-18%	24%	6%	11µM*
COc1ccccc1CCNCc1cc2cccc(C)c2nc1-c1cccs1	x	x	x	-2%
C[C@H](N)C(=O)N[C@@H](C)C(=O)N[C@@H](Cc1ccccc1)C(=O)CCl	x	x	x	3%[97.4 µM]
N#Cc1ccccc1N1CCN(C(=O)c2ccc(NC(=O)c3ccc(Br)o3)cc2)CC1	-5%	2%	28µM*	-11%
O=[N+]([O-])c1cc([As](=O)(O)c2ccc(O)c([N+](=O)[O-])c2)ccc1O	33%	5%	14µM*	14%
Cc1ccc(S(=O)(=O)/N=C2\C=C(Nc3cccc(C(=O)O)c3)C(=O)c3ccccc32)cc1	-14%	-24%	-31%	-12%
CN1CCN(Cc2nc(N)nc(Nc3ccc4c(c3)OCCO4)n2)CC1	5%	-5%	-3%	56%
CCc1cc(C(=O)c2ccc(OC)cc2)c(N)s1	-3%	-6%	-11%	10%
COc1cccc(C(=O)Nc2ccccc2-c2nnc(-c3ccc(C(C)(C)C)cc3)o2)c1	-1%	x	0%	7%
N#CCCn1c(=O)c(-c2cccs2)nc2cnc(OCc3ccccc3)nc21	6%	x	x	3%
COc1ccc(-c2ccc(CCC(=O)O)n2NC(N)=O)cc1	-7%	3%	45µM*	-16%
Cc1ccc(-n2c3nc(=O)[nH]c(=O)c-3cc3cc([N+](=O)[O-])ccc32)cc1C	u	1%	-28%	28µM*
CC1CCN(S(=O)(=O)c2ccc3c(c2)CCN3)CC1	4%	x	-2%	38%
O=C(NCCN1CCOCC1)c1cnn(-c2nccc(-c3ccccc3C(F)(F)F)n2)c1C1CC1	x	x	x	-1%
COCCCNC(=O)c1c(NC(=O)c2ccccc2Cl)n(Cc2ccccc2)c2nc3ccccc3nc12	2%	-7%	-2%	-3%
CS(=O)(=O)c1nc(S(=O)(=O)c2ccc(Cl)cc2)c(NCc2ccccn2)s1	3%	5%	35µM*	4%
O=C1CC(Nc2ccc(N3CCOCC3)cc2)C(=O)N1C1CCCCC1 (centres undefined)	-18%	-14%	40µM*	-12%
O=C(O)CCn1cc(C=C2C(=O)NC(=O)NC2=O)c(-c2ccc(Br)cc2)n1	18µM*	3%	0%	-2%
COc1cc(C(C2C(=O)CC(C)(C)CC2=O)C2C(=O)CC(C)(C)CC2=O)cc(OC)c1OC	u	15%	25µM*	-1%
CCc1ccc2c(c1)NC(c1cccs1)=NC(c1ccc(F)cc1)=N2	1%	x	7%	20%
O=[N+]([O-])c1ccc([As](=O)(O)O)cc1	-7%	x	x	x
SMILES	Tb PYK inh	RE007 growth inh	Sm TGR block	FMDV inh
Cc1cccc2[nH]c3c(N4CCC5(CC4)OCCO5)ncnc3c12	4%	-2%	3%	40µM*
COc1ccc(C2CC(=O)N3CN(c4ccc(C)c(Cl)c4)CSC3=C2C#N)cc1OC (centres undefined)	u	7%	50µM*	-13%
Cc1ccc2sc(N(Cc3cccnc3)C(=O)CCS(=O)(=O)c3ccccc3)nc2c1C	0%[15.4 µM]	x	35µM*	-12%
CC[n+]1c(/C=C2\C=C(C)CC(C)(C)C2)sc2ccccc21	u	-14%	14µM*	u
CCOc1ccccc1N1CCN(C(=O)c2cc(S(=O)(=O)N3CCCCC3)ccc2C)CC1	-2%	-4%	1%	u
COc1cccc(CN2CCC3(CC2)c2ccccc2[C@@H](NC(=O)c2ccccc2)[C@@H]3O)c1O	x	x	x	-1%
O=C(O)C[C@@H]1C(=O)O[C@@H]2C(COC(=O)c3cc(O)c(O)c(O)c3)O[C@@H](OC(=O)c3cc(O)c(O)c(O)c3)[C@@H](OC(=O)c3cc(O)c(O)c4c3[C@H]1[C@H](O)C(=O)O4)[C@H]2OC(=O)c1cc(O)c(O)c(O)c1 (some centres undefined)	x	x	16µM*	x
C=CCn1c(O)c(N=Nc2ccccc2)c2ccccc21	-17%	4%	40µM*	-4%
O=C(COC(=O)CCS(=O)(=O)c1ccccc1)Nc1ccccc1	-13%	-3%	8.9µM*	-8%

High-throughput results (PubChem)
